Hit rate of the full screen: of about 190,000 compounds, about 930 (0.49%) were called active. Some of the results follow. Results with a measured potency or affinity are listed apart. Unmarked numbers belong to inactive results.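 How the source made its calls: active means z-score of insulin promoter reporter brightness in nuclei below -3 at 5 µM, with at least 500 cells counted; inconclusive means wells with under 500 cells, flagged as toxic or sparse; inactive means the rest.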

Our source for the z-score values is PubChem BioAssay AID1628 (Sanford-Burnham Center for Chemical Genomics, 2009).

A short description of this assay: decrease of insulin promoter-GFP reporter – imaging, high-content screening, mouse beta cells (AID 1628). The following applies: MIN6 insulin promoter GFP reporter, at 5 µM, active compounds read low.
On to `Nc1c(Cl)ncnc1N1CCCC1`, for which the z-score is -3.27 (active). Regarding `COC1=CCC2([N+](=O)[O-])CN(CCO)CC1([N+](=O)[O-])C2` (configuration not stated), the z-score is 3.03. As to `Cc1cc(-c2nc3ncccc3o2)ccc1N`, the z-score is 1.34. Regarding `O=C(/C=C/c1ccc2ccccc2n1)c1cc(Br)ccc1O`, the z-score was 4.36.

As to `COc1ccc(C(=S)N2CCCC2)cc1`, the z-score is 0.82. Then `CCCN1CC=C2C(C#N)=C(N)C(C#N)(C#N)C(c3cccc(OC)c3OC)C2C1` (configuration not stated), with 8.86; and `CCOc1ccc2nc(NCCCNS(=O)(=O)c3ccc(C)cc3)c(C#N)cc2c1`, with 1.84. Consider `O=C1c2cccc3c(O)ccc(c23)C(=O)N1Cc1ccco1`, for which the z-score is 12.8. Take `CCOc1ccccc1N=C1NC(=O)CS1`: the z-score is -6.97 (active). On to `Clc1cccc(-c2cc3nc4c(c(N5CCNCC5)n3n2)CCCC4)c1`, for which the z-score was -0.83. Regarding `COc1ccc(S(=O)(=O)N2CCN(c3ccc4nnc(-c5ccc(F)cc5)n4n3)CC2)cc1`, the z-score is -4.36 (active).

Regarding `Cn1c(=O)n(Cc2ccccc2F)c(=O)c2c1nc1n2CCN1Cc1ccco1`, the z-score is 2.8. Turning to `CCCCC(=O)Nc1ccc2c(c1)nc1n2CCSC1`, the z-score is 3.16. On to `c1ccc(-c2ccc(-c3nccc4ccccc34)[nH]2)cc1`, for which the z-score is 4.38.

As for `CCOC(=O)CSc1nc2cc3c(cc2cc1CC)OCCO3`, the z-score is 0.81. Regarding `O=C(Nc1ccc(N2CCCCC2)cc1)c1cccnc1`, the z-score is 3.44.

Regarding `Cc1ccc(C)c(NC(=S)N2CCCCCC2)c1`, the z-score was 0.89. For `Cc1ccc(C(OCC(O)CNC(C)c2ccccc2)c2ccccc2)cc1` (configuration not stated), the z-score is -3.13 (active). `CCOC(=O)CSC1=C(C#N)C(c2ccc(C)s2)CC(=O)N1` (configuration not stated): the z-score was -3.15 (active). Turning to `CN(C)S(=O)(=O)c1ccc(NC(=O)C2COc3ccccc3O2)cc1` (configuration not stated), the z-score was 2.

For `Cc1cc(/C=N/n2cnnc2)c(C)n1-c1cccc(C(=O)O)c1`, the z-score is 4.18. For `Cc1c(-c2ccc(O)cc2)nc2nc(-c3ccccc3)c(-c3ccccc3)nn12`, the z-score was 17.8. With `CC(C)Cn1cnc2c1c(=O)n(C)c(=O)n2C`, the z-score is -0.43. The value for `COc1ccc(CNC(=O)CN2CCC(C(=O)c3ccc(OC)cc3)CC2)cc1` was 1.22; that for `CC(C)(O)C(O)COc1c2ccoc2cc2oc(=O)ccc12` (configuration not stated) was -0.51; that for `Cc1nc2ccccn2c1P(=O)(N1CCCCC1)N1CCCCC1` was 0.76.

For `COCCCNc1c2c3c(cccc3[nH]c1=O)C(=O)c1ccccc1-2`, the z-score was 13.6.

In the case of `CCOC(=O)C1=C(c2ccccc2)NC(N)=NC1c1ccc(OCc2ccc(Cl)cc2)c(OC)c1` (configuration not stated), the z-score was -3.43 (active). As for `CC(=O)Nc1ccc2nc(NC(=O)COc3ccccc3C)sc2c1`, the z-score is 2.47. Consider `COc1ccc(/C=C2/SC(=O)N(CCNC(=O)C3CCCN3C(=O)c3cccs3)C2=O)cc1` (configuration not stated), for which the z-score was -4.56 (active).

`COc1ccc(-c2nnc(SCC3CCCO3)n2C)cc1` (configuration not stated): the z-score was 2.62. With `CCCS(=O)(=O)NCCc1cc2ccc(C)cc2[nH]c1=O`, the z-score was 0.95.

For `Cn1cc(/C=C2\SC(=S)N(NC(=O)c3ccccc3)C2=O)c2ccccc21`, the z-score is 6.71. For `COc1ccc(NC(=O)CCC(=O)OCc2ccc(Br)cc2)cc1`, the z-score was -5.13 (active). Then `Cn1c(=O)c(NC2CCCCC2)c2c3c(cccc31)C(=O)c1ccccc1-2`, with 16.9. On to `CN1CC=C2C(C#N)=C(N)C(C#N)(C#N)C(c3cccc(Cl)c3Cl)C2C1` (configuration not stated), for which the z-score is 14.1.

With `CC1c2nc3ccccc3n2C(CC(=O)NCCCN2CCOCC2)C(=O)N1Cc1ccccc1` (configuration not stated), the z-score was 2.82. Then `C=CCn1c(-c2oc3nc(-c4ccccc4)cc(-c4ccccc4)c3c2N)n[nH]c1=S`, with 5.57. `CCCCn1c(SCC(=O)O)nc2ccccc21`: the z-score was 3.5.

`N#C/C(=C/c1ccc(N2CCOCC2)o1)c1ccc(Br)cc1`: the z-score was 10. `COc1ccc(CCNc2oc(COc3ccccc3Cl)nc2C#N)cc1OC`: the z-score was -3.1 (active). Take `COc1cc(-c2noc(C3CCCN(S(=O)(=O)c4cccc(Cl)c4)C3)n2)cc(OC)c1OC` (configuration not stated): the z-score is -3.23 (active).

As to `CN(C)c1ccc(C(=O)c2ccc(N(C)C)c3ccccc23)cc1`, the z-score is -5.22 (active).

Regarding `CCN1C=CC2=C(C#N)C(N)C(C#N)(C#N)C(c3ccccc3C(F)(F)F)C2C1` (configuration not stated), the z-score is 11. Regarding `CCCCn1c(SCc2ncc(-c3ccccc3)o2)nc2cc(S(N)(=O)=O)ccc21`, the z-score is -5.03 (active). The value for `OC(CN1CCCCC1)CN(c1ccccc1)c1ccccc1` (configuration not stated) was -4.02 (active); that for `CCC(=O)OCC(=O)c1c(N)n(Cc2ccccc2)c(=O)n(C)c1=O` was 3.29. As for `Cc1oc(C)c2c(=O)ccc3c(c12)OC(N)=C(C#N)C3c1ccccc1Cl` (configuration not stated), the z-score is 6.29. As for `CCCN1CCc2c(sc(NC(=S)NC(=O)c3ccccc3)c2C#N)C1`, the z-score is 5.2. Turning to `CCOC(=O)COc1ccc(C(=O)NC2CCCCC2)cc1`, the z-score is 4.25.

As for `Cc1ccn2c(=O)cc(C)nc2c1`, the z-score was 2.27. On to `CCN(CC)c1ccc2cc(S(=O)(=O)c3ccc(Cl)cc3)c(=O)oc2c1`, for which the z-score was 6.96. Turning to `CCCCSc1nnc(CCCCCNC(=O)OC(C)(C)C)o1`, the z-score was -4.83 (active). As for `CC(C)C(c1nnnn1C1CCCC1)N1CCOCC1` (configuration not stated), the z-score is 3.02.

Turning to `O=C(NCCCn1ccnc1)/C(=C/c1ccco1)NC(=O)c1cccs1`, the z-score was 3.41. The value for `CC1CCCc2sc3nc(NCc4ccco4)n4ncnc4c3c21` (configuration not stated) was -3.54 (active); that for `COc1ccc(-c2cc(C(F)(F)F)nc(SCC(=O)NCCN3CCOCC3)n2)cc1OC` was 0.28. Then `Cc1ccc2nc(C)c(C(=O)O)cc2c1`, with 3.57; and `COc1ccc(C(=O)N(CN2CCCC2=O)c2ccc(C)cc2)cc1`, with 3.42. With `CCCCCc1cc(=O)oc2c(C(CCN3CCCC(C)C3)c3ccc(OC)cc3)c(OC)cc(OC)c12` (configuration not stated), the z-score was -3.09 (active).

Turning to `CCCCCCc1cc2cc(-c3nnc(-c4cc(OC)c(OC)c(OC)c4)o3)c(=O)oc2cc1O`, the z-score is 9.96. Then `Cc1ccnc(N2C(=O)c3cccc4c([N+](=O)[O-])ccc(c34)C2=O)c1`, with 3.14; and `COC(=O)c1sc2ccccc2c1-n1cccc1C(=O)C(=O)Nc1ccc(F)cc1`, with 5.4; and `COc1ccc(OC)c(C2=Nn3c(nnc3C3CCCCC3)SC2)c1`, with -6.49 (active). In the case of `Cc1csc(NC(=O)c2sc3nc(-c4cccs4)ccc3c2N)n1`, the z-score is 4.58.

Consider `Oc1c(C=NCc2ccc(F)cc2)[nH]c2ccc(Br)c(Cl)c12`, for which the z-score was 4.06. Take `CC(C)Oc1ccccc1C1CC(=O)Nc2cc3c(cc21)OCCO3` (configuration not stated): the z-score is -4.18 (active). The value for `O=C(O)c1ccccc1N/N=C/c1c(Sc2nnnn2-c2ccccc2)nc2ccccn2c1=O` was 9.93; that for `CCCC1C2CN(C(C)C)CC=C2C(C#N)=C(N)C1(C#N)C#N` (configuration not stated) was 16.1. As for `CCN(CC)c1ccc2cc(C#N)c(=O)oc2c1`, the z-score was 4.24. Turning to `OC(COc1cccc2ccccc12)CN1CCN(c2ccccc2Cl)CC1` (configuration not stated), the z-score was 3.51. As for `Cc1ccccc1-c1nnc(-c2ccc(Cl)cc2)o1`, the z-score is 3.54. For `COc1ccc(/C=C2\C(=O)NC(=S)N2C(=O)c2ccc(F)cc2)cc1`, the z-score is 4.23. As for `O=C(NCc1ccccn1)C(=O)NCC(c1ccco1)N1CCN(c2ccc(F)cc2)CC1` (configuration not stated), the z-score is 1.32.

As for `COc1ccc(S(=O)(=O)NCc2ccncc2)cc1OC`, the z-score was -3.36 (active). `Fc1ccc(NCc2nnc(SCc3nnc(-c4ccccc4)o3)n2Cc2ccccc2)cc1`: the z-score was -4.77 (active). On to `O=C(NCCCCc1ccccc1)c1ccc(Br)o1`, for which the z-score was 1.07. For `O=C(CSCC(=O)N1CCCc2ccccc21)Nc1nc(-c2ccccc2)cs1`, the z-score is -4.03 (active). The value for `CCC(C)(C)n1nnnc1CN(Cc1ccco1)Cc1cc2cc3c(cc2[nH]c1=O)OCO3` was -2.22. The value for `COc1cc(C2C(C#N)=C(C)NC3=C2C(=O)CC(C)(C)C3)ccc1O` (configuration not stated) was -4.47 (active). For the compound `O=C(Nc1ccc(N2CCN(C(=O)c3ccccc3)CC2)c(Cl)c1)c1ccc(Br)o1`, the z-score is -3.01 (active). Then `O=C(c1ccco1)N(Cc1ccccc1)c1cccc([N+](=O)[O-])c1`, with 2.28; and `COc1cc(NC(=O)CN(C)Cc2ccc(OC(F)F)cc2)c(C)cc1[N+](=O)[O-]`, with -4.52 (active). For `O=C(COc1ccccc1)N1CCN=C1c1ccccc1`, the z-score is 3.07.

With `CCN(CC)c1ccc2cc(-c3nc4ccccc4[nH]3)c(=O)oc2c1`, the z-score is 17.2.

As to `Cc1cc2nc(C3CCN(Cc4nnnn4Cc4cccs4)CC3)[nH]c2cc1C`, the z-score was -3.92 (active). Turning to `CCOC(=O)c1sc(NC(=O)c2sccc2C)cc1C`, the z-score is 3.1. Then `CC1(C)Cc2c(c(N3CCOCC3)nc3sc4c(NCc5ccco5)nnnc4c23)CS1`, with -6.38 (active); and `OC1(c2cccc(C(F)(F)F)c2)CCN(c2ncnc3c2[nH]c2ccc(F)cc23)CC1`, with -4.94 (active); and `c1ccc(-c2csc(-n3cnnn3)n2)cc1`, with 3.13. Then `COc1ccc(/C(O)=C/c2nc3ccc(C(=O)NCCc4cccc(C)c4)cc3[nH]c2=O)cc1OC`, with 4.75; and `COc1ccc(-n2c(SCC(=O)Nc3cccc4ccccc34)nc(O)cc2=O)cc1`, with -6.42 (active); and `Cc1cc(C)nc(N2CCC(C(=O)Nc3ccc4c(c3)OCCO4)CC2)n1`, with 3.37.

In the case of `CC(C)NC(=O)NC(=O)COC(=O)c1cccc(S(=O)(=O)N2CCCCC2)c1`, the z-score is 4.62.

Take `Cc1noc(C)c1COc1cccc(C(=O)OC(C)C(=O)Nc2c(C)n(C)n(-c3ccccc3)c2=O)c1` (configuration not stated): the z-score is 1.6. As to `O=C(Nc1ccc(N2CCN(C(=O)c3ccco3)CC2)c(Cl)c1)c1cc2ccccc2o1`, the z-score is -5.03 (active). As to `COc1cccc(NC(=O)N2CCN(c3nnnn3-c3ccccc3)CC2)c1`, the z-score was 3.09.
